BRCA1 expr up = activators of BRCA1 expression | MCF7-BRCA1-FFLuc reporter, luminescence, 48 h; response scale: scaled: vehicle 0%, 10 µM genistein 100% | Potency, µM (highest dose often 46.1 µM), for the others: at the highest dose activation, actives largely listed as activators | 380,000 tested, 1.1% active | AID 624202; note: nearly all actives have a fitted effect of over 80% in size
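48 h compound treatment of MCF7-BRCA1-FFLuc cells (phenol-red free MEM, 37 °C), then 15 min with luciferase substrate and luminescence imaging.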
HEK293 tox = cytotoxic in the GLP-1 receptor inverse agonist counter-screen. HEK293 cAMP-luciferase reporter cells, luminescence, 24 h. Potency, µM (top dose mostly 38.3 µM), for inactives: at the top dose activity change, negative = inhibition, most hits filed as inhibitors. 410,000 tested, 0.13% active;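 note: loss of luciferase light is scored as toxicity; % is set by controls: 0 for no effect and ±100 for the full control effect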
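Cells in DMEM/10% Nu serum/1% pen-strep, 1536-well format. Pre-incubated 12 h, dosed with 23 nL compound, incubated a further 24 h. Luciferase detection, 12 min at room temp, luminescence.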
GLP1R ag = agonists of human GLP-1 receptor; HEK293 GLP-1R CRE-luciferase, luminescence, 4-6 h; cells express a hypersensitive GLP-1R form; Potency, µM (titrated, usually from 45.6 µM), inactives show at the highest dose activation, most hits filed as activators; P43220; 380,000 tested, 0.007% active; note: % of control where 0% means no effect
Target sequence (P43220 whole entry, looked up): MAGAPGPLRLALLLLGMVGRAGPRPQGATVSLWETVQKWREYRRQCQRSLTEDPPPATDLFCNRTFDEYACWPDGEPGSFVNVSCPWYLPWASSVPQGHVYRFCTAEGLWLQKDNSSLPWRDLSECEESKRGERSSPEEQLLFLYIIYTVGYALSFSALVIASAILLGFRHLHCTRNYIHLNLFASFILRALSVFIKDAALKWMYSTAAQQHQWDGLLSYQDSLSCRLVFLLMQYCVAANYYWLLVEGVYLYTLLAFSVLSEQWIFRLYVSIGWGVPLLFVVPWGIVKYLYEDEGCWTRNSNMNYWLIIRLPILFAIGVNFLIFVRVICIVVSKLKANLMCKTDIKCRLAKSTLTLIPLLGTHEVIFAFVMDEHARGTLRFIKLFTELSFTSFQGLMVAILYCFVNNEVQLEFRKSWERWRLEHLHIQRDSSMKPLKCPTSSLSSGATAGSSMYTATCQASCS
GLP1R inv ag = GLP-1 receptor (human) inverse agonism; Potency, µM (series often up to 38.3 µM), for inactives: at the top dose activity change, negative = inhibition, most hits filed as inhibitors; AID 624417; P43220; HEK293 GLP-1R CRE-luciferase, luminescence, 24 h; GLP-1R form is constitutively active; 410,000 tested, 1.6% active; note: % is set by controls: 0 for no effect and ±100 for the full control effect; nearly all actives have a fitted effect of over 55% in size
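HEK293 cells stably co-expressing constitutively active GLP-1R and a cAMP-responsive luciferase reporter were seeded in DMEM with 10% Nu serum, given compounds after 12 h, and incubated 24 h at 37 deg C. Luminescence was then read.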
Numbers without * were called inactive; ? = inconclusive; · = no result shown; [ ] = another dose, or the depositor's remark. Compounds with a hit are over-represented: about 2.6% of the library has one in this group of screens. Calls come from the whole dose curve; as a rule, active = well fitted curve in the direction sought with a large enough effect; inconclusive = small, poorly fitted or top-dose-only effect, or another doubt; inactive = no such curve, though single readings can be large; an effect the other way counts as inactive or inconclusive. Potency is the fitted concentration of half-maximal effect.

SMILES	BRCA1 expr up	HEK293 tox	GLP1R ag	GLP1R inv ag
CC1CCCCN1C(=O)CSc1nc(C2CC2)nc2ccccc12 (centres undefined)	-31%	?	16%	7.9µM*
Cc1cc(-c2ccccc2)nc(N2CCC(C(=O)NC(C)C)CC2)n1	2µM*	1%	-12%	0%
Cc1nnc(-c2ccc(N3CCCCCC3)c([N+](=O)[O-])c2)o1	22µM*	-5%	22%	14%
C[C@H](NC(=O)[C@@H]1Cc2ccccc2CN1)C(=O)NC1CCCC1	2%	31%	-4%	13%
O=C(Nc1ccccc1C(=O)Nc1ccc(Br)cn1)c1ccccc1Cl	5%	3%	-1%	10µM*
CCc1nn2c(-c3ccccc3OC)ccnc2c1-c1ccccc1	0%	2%	0%	10µM*
CCN(CC)c1nc2ccccc2c(N)c1-c1ccccc1	-32%	-6%	-1%	2.5µM*
COc1ccc(C(NC(C)=O)c2ccc3cccnc3c2O)cc1OC (centres undefined)	-74%	·	·	·
Cc1ccc2c(c1)C1CN(C)CCC1N2C(=S)NC(=O)c1ccc(Br)cc1 (centres undefined)	-27%	?	0%	11µM*
CN(Cc1ccc(Cl)c(Cl)c1)C(=O)C1CSC2(C)CCC(=O)N12 (centres undefined)	0%	-13%	9%	?
COc1ccc(/C=N/NC(=O)c2ccc3ccccc3c2)cc1OS(=O)(=O)c1ccc(NC(C)=O)cc1	-78%	2.2µM*	-1%	-1%
c1ccc2c(CCC3CCNCC3)c[nH]c2c1	·	·	6%	·
O=C(CCl)N(C1CCCC1)C1CCS(=O)(=O)C1 (centres undefined)	-65%	6%	-2%	4.5µM*
COC(=O)c1ccc(OCC(=O)c2ccc(C)c(C)c2)cc1	?	-7%	-4%	-6%
S=Cc1nc2ccccc2[nH]1	14%	·	·	·
Cc1ccc(NC(=O)c2cc(S(=O)(=O)N3CCCc4ccccc43)ccc2F)cc1F	·	9%	·	13µM*
COc1ccc(Cl)cc1N1C(=O)/C(=C\c2sccc2C)N=C1SCC(=O)NC1CC1	-70%	-9%	1%	8.9µM*
CN(C)CCCNc1oc(-c2cccc(Cl)c2)nc1C#N	-7%	-2%	-2%	6.3µM*
O=C(NC1CCCCC1)N1CCc2ccccc21	11µM*	-11%	1%	?
CCn1c(=O)c(C(=O)CN(C)Cc2ccc(F)cc2)c(N)n(Cc2ccccc2)c1=O	-34%	-17%	-1%	8.9µM*
c1ccc2sc(Sc3ncnc4sccc34)nc2c1	-53%	-27%	6%	?
O=C(NCc1ccccc1)C(=O)Nc1nccs1	-22%	-26%	0%	-23%
CCc1ccc(NC(=O)CCc2ccc(C)o2)cc1	31%	-10%	-2%	?
O=C(CCc1ccccc1)Nc1ccc2ccccc2n1	7.1µM*	22%	2%	-5%
O=C1C(Nc2cccc(O)c2)=C(N2CCCCC2)C(=O)c2ccccc21	-84%	3.5µM*	5%	?
SMILES	BRCA1 expr up	HEK293 tox	GLP1R ag	GLP1R inv ag
O=C1C2C3C=CC(C4CC34)C2C(=O)N1/N=C/c1ccc(-c2ccc([N+](=O)[O-])cc2)o1 (centres undefined)	-1%	-13%	4%	17%
c1ccc(-c2nnc(-c3ccncc3)o2)cc1	11µM*	-7%	1%	22%
CC(NCCCOc1cccc2ccccc12)c1ccccc1 (centres undefined)	-86%	?	-1%	8.9µM*
CCCC(NC(=S)NCC1CCCO1)C12CC3CC(CC(C3)C1)C2 (centres undefined)	-37%	?	13%	5.6µM*
CCNC(=O)C1CCCc2c1[nH]c1ccc(Cl)cc21 (centres undefined)	-11%	0%[7.66 µM]	2%	1%[7.66 µM]
Cc1ccc(NC(=O)COC(=O)c2ccccc2OCC(=O)N(C)C)cc1	7%	·	·	·
CC(C)C(NC(=O)C1CCCCC1)C(=O)Nc1ccc2c(c1)OCCO2 (centres undefined)	4.5µM*	1%	-9%	0%
Cc1ccc(S(=O)(=O)NCC(=O)NCC(=O)N(C)Cc2ccc(Br)s2)cc1C	-21%	-1%	-1%	?
CCOc1c(Cl)cc(C(=O)Nc2ccccc2-c2ccccc2)cc1Cl	-43%	38%	-6%	8.9µM*
Cc1ccc(N(C)S(=O)(=O)c2cccc(C(=O)NC3CC(C)(C)NC(C)(C)C3)c2)cc1	-28%	-2%	0%	11µM*
C/C=C(/C)C(=O)O[C@@H]1c2c(ccc3ccc(=O)oc23)O[C@@H]1C(C)(C)OC(=O)/C(C)=C\C	-43%	5%	-1%	13µM*
COc1ccc(Cl)cc1NC(=O)Cn1c(=O)n(-c2ccc(C)cc2)c(=O)c2ccc(C(=O)NCc3ccccc3Cl)cc21	3%	9%	-8%	7%

Screening results (PubChem)
